Assay [1] can be described thus: BSK_4H_Eotaxin3: BioMAP Diversity Plus: 4H Assay for Eotaxin 3 Biomarker Activity (AID 2283000).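 As to outcome: CCL26 protein level quantified by ELISA in parallel with SRB cytotoxicity check.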 Conditions: primary human endothelial cells (HUVEC); actives raise or lower the signal. Put shortly:
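Readout is Eotaxin-3 (CCL26) level by ELISA in primary human umbilical vein endothelial cells harvested 24 h after chemical exposure; activity fitted in both directions against DMSO control.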

Read-out in assay [2]: Intercellular Adhesion Molecule 1 (ICAM1), ICAM1 (gene 3383)
Briefly: BSK_3C_ICAM1: BioMAP Diversity Plus: 3C Assay for Intercellular Adhesion Molecule 1 (ICAM1) Biomarker Activity (AID 2283003). The following applies: primary human endothelial cells (HUVEC); actives raise or lower the signal. Put shortly: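 Human vascular endothelial primary cells, 3C conditions, 24 h treatment. ICAM-1 by ELISA.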

Assay [3] in a line: BSK_3C_Proliferation: Cell Proliferation Assessment in the BioMAP Diversity Plus: 3C Assay (AID 2283006).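 As to AC50: potency may reflect either rise or fall in cell number versus DMSO.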 The following applies: primary human endothelial cells (HUVEC). In a few lines:
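Proliferation of human vascular endothelial primary cells after 48 h dosing, quantified as SRB-stained protein at 560 nm relative to DMSO.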

Assay [4] addresses Peroxisome proliferator-activated receptor gamma (Homo sapiens) (UniProt P37231). Briefly: ATG_PPARg_TRANS: Attagene TRANS-FACTORIAL HepG2 Assay for human Peroxisome Proliferator-activated Receptor-gamma (PPARg) (AID 2283007; active = hit-call score of the fitted dose curve at least 0.9, where 1 is the maximum). Put shortly:
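Endpoint reflects upward reporter mRNA change versus DMSO controls. Setup: transiently transfected HepG2, GAL4-UAS reporters driven by chimeric NR-Gal4, 24 h incubation, RT-PCR with capillary electrophoresis read-out.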

For assay [5], the target named is human Retinoid X Receptor beta (RXRb), RXRB (gene 6257) (UniProt P28702). Briefly: ATG_RXRb_TRANS: Attagene TRANS-FACTORIAL HepG2 Assay for human Retinoid X Receptor beta (RXRb) (AID 2283013; active = hit-call score of the fitted dose curve at least 0.9, where 1 is the maximum). In a few lines:
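Multiplexed TRANS reporter assay in HepG2; 24 h dosing; reporter mRNA by RT-PCR/CE fluorescence; gain-of-signal relative to DMSO.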

Read-out in assay [6]: E-selectin (Homo sapiens) (UniProt P16581)
Kind of assay: BSK_3C_Eselectin: BioMAP Diversity Plus: 3C Assay for Eselectin Biomarker Activity (AID 2283015).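 As to outcome: cell surface E-selectin protein quantified by ELISA 24 h after dosing.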 The following applies: primary human endothelial cells (HUVEC); actives raise or lower the signal. In a few lines: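 HUVEC, 3C stimulation; compound exposure 24 h; E-selectin by ELISA; gain- or loss-of-signal fitted bidirectionally vs DMSO baseline.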

Read-out in assay [7]: Interleukin-1 alpha (IL1a), IL1A (gene 3552)
Briefly: BSK_BE3C_IL1a: BioMAP Diversity Plus: BE3C Assay for Interleukin-1 alpha (IL1a) Biomarker Activity (AID 2283016). Conditions: primary human bronchial epithelial cells; actives raise or lower the signal. Put shortly:
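Cultures of primary human bronchial epithelial cells receive test chemical. After 24 h, IL-1a is quantified by ELISA, while parallel wells are fixed in TCA and SRB-stained for total protein. Changes in either direction are fitted relative to DMSO.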

Read-out in assay [8]: Monocyte Chemoattractant Protein-1 (MCP1), CCL2 (gene 6347)
Kind of assay: BSK_3C_MCP1: BioMAP Diversity Plus: 3C Assay for Monocyte Chemoattractant Protein-1 (MCP1) Biomarker Activity (AID 2283017). Conditions: primary human endothelial cells (HUVEC); actives raise or lower the signal. In a few lines: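 HUVEC, 3C system; 24 h chemical exposure; MCP-1 by ELISA; bidirectional curve fit vs DMSO baseline.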

Read-out in assay [9]: Monocyte Chemoattractant Protein-1 (MCP1), CCL2 (gene 6347)
Briefly: BSK_4H_MCP1: BioMAP Diversity Plus: 4H Assay for Monocyte Chemoattractant Protein-1 (MCP1) Biomarker Activity (AID 2283018). The following applies: primary human endothelial cells (HUVEC); actives raise or lower the signal. In a few lines: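 Readout: MCP-1 ELISA on compound-treated HUVEC, sampled 24 h post-dosing. Baseline and negative control DMSO; bidirectional fit. Overt toxicity checked alongside by sulforhodamine B protein staining at time of biomarker measurement.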

Read-out in assay [10]: Human Leukocyte Antigen - DR isotype (HLADR), HLA-DRA (gene 3122)
Kind of assay: BSK_3C_HLADR: BioMAP Diversity Plus: 3C Assay for Human Leukocyte Antigen - DR isotype (HLADR) Biomarker Activity (AID 2283019).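 As to outcome: ELISA of cell-surface HLA-DR on HUVEC 24 h after dosing.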 The following applies: primary human endothelial cells (HUVEC); actives raise or lower the signal. In a few lines: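 HUVEC, 3C stimulation, 24 h post-dose; HLA-DR by ELISA; bidirectional curve fit vs DMSO baseline; gain or loss of signal scored.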

In assay [11] the target is human Peroxisome Proliferator-activated Receptor delta (PPARd), PPARD (gene 5467) (UniProt Q03181). Kind of assay: ATG_PPARd_TRANS: Attagene TRANS-FACTORIAL HepG2 Assay for human Peroxisome Proliferator-activated Receptor delta (PPARd) (AID 2283002; active = hit-call score of the fitted dose curve at least 0.9, where 1 is the maximum). In a few lines:
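Cell-based TRANS reporter: HepG2, transient MRTU transfection, 24 h exposure. Readout = reporter mRNA (RT-PCR/CE, 6-FAM). Gain-of-signal fit vs DMSO control.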

Assay [12] concerns the target Retinoic acid receptor alpha (Homo sapiens) (UniProt P10276). Kind of assay: ATG_RARa_TRANS: Attagene TRANS-FACTORIAL HepG2 Assay for human Retinoic Acid Receptor alpha (RARa) (AID 2283005; active = hit-call score of the fitted dose curve at least 0.9, where 1 is the maximum). In a few lines: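 Reporter transcripts, measured by RT-PCR with fluorescent labeling and capillary electrophoresis after 24 h dosing, reflect activity of an exogenous human RARa–GAL4 fusion in transiently transfected HepG2. Fitted for increase relative to DMSO.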

Assay [13] addresses Nuclear receptor subfamily 1 group I member 2 (Homo sapiens) (UniProt O75469). Kind of assay: ATG_PXR_TRANS: Attagene TRANS-FACTORIAL HepG2 Assay for human Pregnane X Receptor (PXR) (AID 2283008; active = hit-call score of the fitted dose curve at least 0.9, where 1 is the maximum). In a few lines:
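Fluorescence intensity of FAM-labelled, HpaI-digested reporter amplicons, separated by capillary electrophoresis, quantifies induction. HepG2 cells with PXR-Gal4 trans-reporter system were exposed 24 h; DMSO defines baseline.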

Assay [14] concerns the target human Retinoic Acid Receptor gamma (RARg), RARG (gene 5916) (UniProt P13631). Briefly: ATG_RARg_TRANS: Attagene TRANS-FACTORIAL HepG2 Assay for human Retinoic Acid Receptor gamma (RARg) (AID 2283009; active = hit-call score of the fitted dose curve at least 0.9, where 1 is the maximum). In a few lines:
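HepG2, RARg-GAL4 TRANS system, 24 h exposure; reporter mRNA by RT-PCR + CE fluorescence; increase over DMSO.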

Assay [15] has as its target Retinoic acid receptor RXR-alpha (Homo sapiens) (UniProt P19793). Kind of assay: ATG_RXRa_TRANS: Attagene TRANS-FACTORIAL HepG2 Assay for human Retinoid X Receptor alpha (RXRa) (AID 2283012; active = hit-call score of the fitted dose curve at least 0.9, where 1 is the maximum). In a few lines: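 Cells (HepG2) carried transiently transfected GAL4-responsive reporter units. Following a 24 h chemical incubation, reporter mRNA induction was read via RT-PCR fragment analysis; DMSO served as negative control and baseline.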

The target in assay [16] is human Thyroid Receptor alpha (THRa1), THRA (gene 7067) (UniProt P10827). Kind of assay: ATG_THRa1_TRANS: Attagene TRANS-FACTORIAL HepG2 Assay for human Thyroid Receptor alpha (THRa1) (AID 2283014; active = hit-call score of the fitted dose curve at least 0.9, where 1 is the maximum). Put shortly:
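Transient HepG2 transfection, NR-Gal4 chimera driving GAL4-UAS reporters; 24 h compound exposure; total RNA, oligo(dT) RT, PCR, fluorescent primer extension, capillary electrophoresis. Upward direction vs DMSO control.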

Assay [17] deals with human Retinoic Acid Receptor beta (RARb), RARB (gene 5915) (UniProt P10826). Briefly: ATG_RARb_TRANS: Attagene TRANS-FACTORIAL HepG2 Assay for human Retinoic Acid Receptor beta (AID 2283004; active = hit-call score of the fitted dose curve at least 0.9, where 1 is the maximum). Put shortly:
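Readout is reporter mRNA induction: RNA reverse-transcribed, PCR-amplified, FAM-labelled, HpaI-cut and resolved by capillary electrophoresis. Transiently transfected HepG2 cells carrying exogenous NR–Gal4 chimeras were dosed for 24 h; activity fitted upward relative to DMSO.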

Records with an inconclusive call do not appear. Active and inactive are the calls of the source. The calls were made as follows, unless noted: active = hit-call score of the fitted dose curve at least 0.9, where 1 is the maximum; inactive = score below 0.9.

Chain of Retinoic acid receptor RXR-alpha (Homo sapiens) (P19793 whole entry, looked up, the tested form may be a part): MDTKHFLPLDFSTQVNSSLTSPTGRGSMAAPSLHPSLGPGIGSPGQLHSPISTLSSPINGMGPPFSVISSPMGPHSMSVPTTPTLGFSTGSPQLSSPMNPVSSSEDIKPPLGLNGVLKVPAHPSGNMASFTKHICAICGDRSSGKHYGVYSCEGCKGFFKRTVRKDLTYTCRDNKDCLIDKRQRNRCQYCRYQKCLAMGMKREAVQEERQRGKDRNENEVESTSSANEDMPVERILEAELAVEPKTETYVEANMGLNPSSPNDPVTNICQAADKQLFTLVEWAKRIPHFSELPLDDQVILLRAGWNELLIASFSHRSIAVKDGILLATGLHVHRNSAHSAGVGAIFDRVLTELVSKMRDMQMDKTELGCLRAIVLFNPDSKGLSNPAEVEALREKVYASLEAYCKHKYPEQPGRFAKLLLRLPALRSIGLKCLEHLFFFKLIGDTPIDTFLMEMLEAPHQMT
Chain of E-selectin (Homo sapiens) (P16581 whole entry, looked up): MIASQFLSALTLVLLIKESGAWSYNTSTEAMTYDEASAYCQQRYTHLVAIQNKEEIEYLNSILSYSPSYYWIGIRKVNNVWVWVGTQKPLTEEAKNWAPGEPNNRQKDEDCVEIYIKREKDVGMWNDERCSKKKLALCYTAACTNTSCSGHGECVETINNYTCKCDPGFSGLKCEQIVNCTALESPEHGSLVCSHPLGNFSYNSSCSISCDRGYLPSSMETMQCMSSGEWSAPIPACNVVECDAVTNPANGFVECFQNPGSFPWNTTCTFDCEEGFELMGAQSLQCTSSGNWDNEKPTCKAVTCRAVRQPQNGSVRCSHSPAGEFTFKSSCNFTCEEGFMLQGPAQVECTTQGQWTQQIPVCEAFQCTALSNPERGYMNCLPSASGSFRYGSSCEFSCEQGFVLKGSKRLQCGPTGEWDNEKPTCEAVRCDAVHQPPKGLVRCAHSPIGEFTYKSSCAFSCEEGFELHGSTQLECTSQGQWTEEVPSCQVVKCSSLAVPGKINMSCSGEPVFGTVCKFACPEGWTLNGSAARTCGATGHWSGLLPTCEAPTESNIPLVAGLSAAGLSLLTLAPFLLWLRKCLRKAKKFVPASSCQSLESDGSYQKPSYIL
Chain of human Thyroid Receptor alpha (THRa1), THRA (gene 7067) (P10827 whole entry, looked up, the tested form may be a part): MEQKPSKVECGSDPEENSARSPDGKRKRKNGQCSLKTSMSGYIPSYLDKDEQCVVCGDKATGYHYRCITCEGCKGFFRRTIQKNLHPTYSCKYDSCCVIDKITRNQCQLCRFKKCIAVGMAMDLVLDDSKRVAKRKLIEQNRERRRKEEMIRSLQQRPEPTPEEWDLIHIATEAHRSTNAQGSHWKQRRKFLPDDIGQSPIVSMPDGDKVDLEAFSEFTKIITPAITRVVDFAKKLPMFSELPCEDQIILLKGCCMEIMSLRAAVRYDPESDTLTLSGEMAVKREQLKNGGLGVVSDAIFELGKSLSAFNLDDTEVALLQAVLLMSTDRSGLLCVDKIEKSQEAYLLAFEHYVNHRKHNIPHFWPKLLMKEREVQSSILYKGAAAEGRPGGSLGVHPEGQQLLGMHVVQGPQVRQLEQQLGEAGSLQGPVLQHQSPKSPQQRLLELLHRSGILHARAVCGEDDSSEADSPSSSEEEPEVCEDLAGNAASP
Chain of Peroxisome proliferator-activated receptor gamma (Homo sapiens) (P37231 whole entry, looked up, the tested form may be a part): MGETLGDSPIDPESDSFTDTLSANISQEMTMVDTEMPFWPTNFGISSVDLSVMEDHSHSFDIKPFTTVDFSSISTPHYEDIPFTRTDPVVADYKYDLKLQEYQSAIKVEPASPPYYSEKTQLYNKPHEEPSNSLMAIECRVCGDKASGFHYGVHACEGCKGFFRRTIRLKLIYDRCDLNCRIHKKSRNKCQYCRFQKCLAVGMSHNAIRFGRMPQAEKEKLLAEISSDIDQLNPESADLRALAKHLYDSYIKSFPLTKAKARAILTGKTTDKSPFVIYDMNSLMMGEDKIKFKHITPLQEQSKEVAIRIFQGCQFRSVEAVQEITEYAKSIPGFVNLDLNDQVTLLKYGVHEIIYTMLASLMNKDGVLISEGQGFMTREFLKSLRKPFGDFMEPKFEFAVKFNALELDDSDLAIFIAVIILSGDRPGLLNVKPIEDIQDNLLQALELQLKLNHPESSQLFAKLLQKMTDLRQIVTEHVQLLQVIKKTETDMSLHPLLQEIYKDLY
Chain of human Retinoid X Receptor beta (RXRb), RXRB (gene 6257) (P28702 whole entry, looked up): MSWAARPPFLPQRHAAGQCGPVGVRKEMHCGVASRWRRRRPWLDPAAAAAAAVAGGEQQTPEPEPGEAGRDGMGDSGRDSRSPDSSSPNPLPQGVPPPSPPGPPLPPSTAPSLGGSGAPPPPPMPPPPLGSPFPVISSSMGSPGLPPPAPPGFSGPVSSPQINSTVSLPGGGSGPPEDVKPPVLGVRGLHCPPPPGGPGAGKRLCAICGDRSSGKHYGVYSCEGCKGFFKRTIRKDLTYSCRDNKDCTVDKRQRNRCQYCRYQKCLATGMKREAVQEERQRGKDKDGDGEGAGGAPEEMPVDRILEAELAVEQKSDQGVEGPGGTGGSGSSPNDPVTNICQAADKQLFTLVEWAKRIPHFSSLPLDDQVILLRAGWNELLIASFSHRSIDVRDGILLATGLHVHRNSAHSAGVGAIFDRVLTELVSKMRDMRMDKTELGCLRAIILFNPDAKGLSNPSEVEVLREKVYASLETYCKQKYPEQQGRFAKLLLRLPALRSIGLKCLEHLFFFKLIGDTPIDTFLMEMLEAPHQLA
Chain of human Peroxisome Proliferator-activated Receptor delta (PPARd), PPARD (gene 5467) (Q03181 whole entry, looked up): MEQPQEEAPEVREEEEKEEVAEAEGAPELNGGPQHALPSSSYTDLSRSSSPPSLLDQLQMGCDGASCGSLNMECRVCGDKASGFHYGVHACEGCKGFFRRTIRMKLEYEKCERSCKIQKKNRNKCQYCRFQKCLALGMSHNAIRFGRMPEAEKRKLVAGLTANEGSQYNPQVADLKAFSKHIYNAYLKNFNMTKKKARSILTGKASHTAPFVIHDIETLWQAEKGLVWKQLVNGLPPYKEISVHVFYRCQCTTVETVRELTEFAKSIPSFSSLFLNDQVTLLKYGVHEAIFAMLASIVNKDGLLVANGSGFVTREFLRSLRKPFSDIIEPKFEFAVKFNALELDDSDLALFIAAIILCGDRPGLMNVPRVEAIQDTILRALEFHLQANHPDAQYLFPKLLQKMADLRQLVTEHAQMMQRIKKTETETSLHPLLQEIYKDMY
Chain of human Retinoic Acid Receptor gamma (RARg), RARG (gene 5916) (P13631 whole entry, looked up, the tested form may be a part): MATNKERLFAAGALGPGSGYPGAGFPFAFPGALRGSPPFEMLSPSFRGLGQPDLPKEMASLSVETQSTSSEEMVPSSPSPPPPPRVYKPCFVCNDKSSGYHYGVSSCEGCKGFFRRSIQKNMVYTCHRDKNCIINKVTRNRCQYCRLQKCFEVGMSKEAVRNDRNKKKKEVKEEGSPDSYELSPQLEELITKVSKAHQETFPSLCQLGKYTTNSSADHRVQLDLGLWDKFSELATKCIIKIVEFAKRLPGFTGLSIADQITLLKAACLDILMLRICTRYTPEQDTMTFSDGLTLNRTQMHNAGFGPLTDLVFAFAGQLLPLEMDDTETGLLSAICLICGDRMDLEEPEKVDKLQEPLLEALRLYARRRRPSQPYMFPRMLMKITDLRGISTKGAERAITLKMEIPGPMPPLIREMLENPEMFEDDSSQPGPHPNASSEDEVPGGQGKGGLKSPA
Chain of Retinoic acid receptor alpha (Homo sapiens) (P10276 whole entry, looked up, the tested form may be a part): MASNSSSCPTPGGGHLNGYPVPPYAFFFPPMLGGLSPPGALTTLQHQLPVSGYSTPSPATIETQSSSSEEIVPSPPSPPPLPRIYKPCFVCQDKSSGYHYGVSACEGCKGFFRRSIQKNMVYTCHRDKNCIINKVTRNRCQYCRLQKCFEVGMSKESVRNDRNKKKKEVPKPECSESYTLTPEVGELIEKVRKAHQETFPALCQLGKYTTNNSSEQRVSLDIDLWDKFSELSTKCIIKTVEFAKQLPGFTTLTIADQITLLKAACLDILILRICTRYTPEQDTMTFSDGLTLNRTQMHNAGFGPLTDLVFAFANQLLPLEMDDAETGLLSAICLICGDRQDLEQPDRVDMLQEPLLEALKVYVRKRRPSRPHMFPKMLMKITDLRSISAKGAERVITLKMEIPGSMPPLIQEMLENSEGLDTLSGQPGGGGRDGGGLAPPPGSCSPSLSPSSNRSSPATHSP
Chain of Nuclear receptor subfamily 1 group I member 2 (Homo sapiens) (O75469 whole entry, looked up, the tested form may be a part): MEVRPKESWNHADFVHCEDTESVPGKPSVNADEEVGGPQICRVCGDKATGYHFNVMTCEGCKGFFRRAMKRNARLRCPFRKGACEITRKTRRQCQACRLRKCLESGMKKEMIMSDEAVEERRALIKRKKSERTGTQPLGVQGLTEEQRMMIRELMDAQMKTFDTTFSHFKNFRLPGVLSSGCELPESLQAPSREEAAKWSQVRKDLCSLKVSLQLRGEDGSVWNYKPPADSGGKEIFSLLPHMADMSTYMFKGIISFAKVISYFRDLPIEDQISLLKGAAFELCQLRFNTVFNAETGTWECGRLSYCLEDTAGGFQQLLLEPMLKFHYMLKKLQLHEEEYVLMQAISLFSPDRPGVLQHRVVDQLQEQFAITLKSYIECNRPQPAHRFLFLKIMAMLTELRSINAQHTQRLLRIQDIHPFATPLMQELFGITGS
Chain of human Retinoic Acid Receptor beta (RARb), RARB (gene 5915) (P10826 whole entry, looked up, the tested form may be a part): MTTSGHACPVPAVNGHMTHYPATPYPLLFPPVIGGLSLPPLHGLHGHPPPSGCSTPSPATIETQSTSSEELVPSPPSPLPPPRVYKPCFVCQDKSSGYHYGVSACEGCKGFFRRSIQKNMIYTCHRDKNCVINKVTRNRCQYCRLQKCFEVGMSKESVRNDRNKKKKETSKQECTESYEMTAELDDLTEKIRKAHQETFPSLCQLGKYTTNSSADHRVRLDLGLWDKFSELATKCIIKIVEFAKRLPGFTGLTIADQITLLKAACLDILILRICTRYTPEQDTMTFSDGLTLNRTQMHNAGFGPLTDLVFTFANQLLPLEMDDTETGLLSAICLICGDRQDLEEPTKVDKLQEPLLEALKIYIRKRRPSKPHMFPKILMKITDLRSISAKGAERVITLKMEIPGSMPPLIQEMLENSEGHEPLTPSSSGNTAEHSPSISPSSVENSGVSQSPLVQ

For orientation: AC50 means the concentration giving half of the maximal activity seen. For `CCCN(CCC)c1c([N+](=O)[O-])cc(C(F)(F)F)cc1[N+](=O)[O-]`, the AC50 in assay [1] was 33 µM (active); in assay [3] it was 29.1 µM (active); in assay [9], 24.7 µM (active). Also, the result in [2], in [4], in [5], in assay [6], in assay [7] and in assay [8] was inactive. Also, the outcome in assay [10] was inactive.
As for `Clc1ccccc1-c1nnc(-c2ccccc2Cl)nn1`, the outcome in assay [1], in assay [11], in [2], in assay [12], in assay [13] and in assay [14] was inactive. The call in assay [15], in assay [5], in assay [16], in assay [6], in assay [7] and in assay [8] was inactive. Moreover, the outcome in [10] was inactive. The results for the AC50 in assay [3], in [4] and in assay [9] were 11.7 µM (active), 64.7 µM (active) and 20 µM (active), respectively.
In the case of `CC[C@H](C)[C@H]1O[C@]2(C=C[C@@H]1C)C[C@@H]1C[C@@H](C/C=C(\C)[C@@H](O[C@H]3C[C@H](OC)[C@@H](O[C@H]4C[C@H](OC)[C@@H](O)[C@H](C)O4)[C@H](C)O3)[C@@H](C)/C=C/C=C3\CO[C@@H]4[C@H](O)C(C)=C[C@@H](C(=O)O1)[C@]34O)O2` (tested in a mixture with another compound), the AC50 in assay [1] is 9.57 µM (active); in assay [2] it was 12.4 µM (active); in assay [3], 4.78 µM (active); in [6] it was 9.55 µM (active); in assay [7] it was 9.4 µM (active); in assay [8] it was 6.9 µM (active). Moreover, the AC50 was 6.96 µM (active) in assay [9] and 5.8 µM (active) in [10]. In addition, the call in [17], in assay [12], in [14], in [15], in assay [5] and in assay [16] was inactive.
For `O=C(NC(=O)c1c(F)cccc1F)Nc1ccc(OC(F)(F)C(F)OC(F)(F)F)c(Cl)c1` (configuration not stated), the outcome in assay [1], in [11], in assay [2], in assay [3], in assay [4] and in [15] was inactive. For the same compound, the call in [16], in assay [7], in [8] and in assay [9] was inactive. Also, the results for the AC50 in assay [6] and in assay [10] were 12.7 µM (active) and 14 µM (active), respectively.

The values above are taken from PubChem BioAssay (EPA / NIEHS).
